High-throughput results deposited in PubChem BioAssay by National Center for Advancing Translational Sciences (NCATS).
KB-3-1 tox: qHTS assay for MDR1-selective chemotherapeutics: Primary screen using the parental adenocarcinoma cell KB-3-1; 400,000 tested, 1.4% active; KB-3-1 viability, CellTiter-Glo ATP luminescence, 72 h; Potency, µM (highest dose often 46.1 µM), actives largely listed as cytotoxic; also: nearly all actives have a fitted effect of over 60% in size
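Cytotoxicity measured as CellTiter-Glo luminescence after 72 h at 37 C. Compound titrations were pinned onto drug-naive KB-3-1 parental adenocarcinoma cells grown in DMEM with 10% FBS, and normalized data fitted to concentration-response curves.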
ATXN2 expr inh: Primary qHTS for Inhibitors of ATXN expression; HEK-293 ATXN2-luciferase reporter, luminescence, 24 h; Potency, µM (highest dose often 57 µM), actives largely listed as inhibitors; 360,000 tested, 0.72% active; AID 1745845, 2022; also: nearly all actives have a fitted effect of over 55% in size
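ATXN2-luciferase reporter cells (luciferase flanked by upstream and downstream ATXN2 gene portions) were treated 24 h at 37 °C with compounds at up to 57 uM. SteadyGlo luminescence gave expression; GF-AFC fluorescence gave viability.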
HT1080 IDH1KD tx: qHTS for induction of synthetic lethality in tumor cells producing 2HG: qHTS for the HT-1080-IDH1KD cell line; HT-1080 IDH1 knockdown viability, ATP luminescence, 48 h; Potency, µM (top dose mostly 46.1 µM), actives largely listed as cytotoxic; 360,000 tested, 2% active
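Assay cells: HT-1080 with IDH1 knockdown, 750 per well, RPMI/5% FBS. Exposure: 48 h at 37 °C following 2 h pre-incubation. Read: CellTiter-Glo luminescence; fitted concentration-response, curve class assigned.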
KB-V1 MDR tox: qHTS assay for MDR1-selective chemotherapeutics: Primary screen using the drug-selected MDR subline cells KB-V1; KB-V1 MDR cells viability, CellTiter-Glo, 72 h; Potency, µM (titrated, usually from 46.1 µM), hits mostly cytotoxic; 400,000 tested, 3.4% active; AID 1347076, 2019; also: nearly all actives have a fitted effect of over 60% in size
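In this primary screen, KB-V1 cells overexpressing P-gp are incubated with library compounds (lowest to highest concentration) for 72 h at 37 degrees C before a luminescent ATP viability read.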
ATXN viability: Viability Counterscreen for Primary qHTS for Inhibitors of ATXN expression. S2 cells (HEK-293 line with an ATXN2-luciferase reporter) viability, CellTiter-Fluor protease fluorescence, 24 h. 400,000 tested, 0.49% active. Potency, µM (highest dose often 56.7 µM), actives largely listed as cytotoxic. AID 651635, 2014; also: nearly all actives have a fitted effect of over 40% in size
HT1080NT lethal: qHTS for induction of synthetic lethality in tumor cells producing 2HG: qHTS for the HT-1080-NT fibrosarcoma cell line; HT-1080-NT fibrosarcoma viability, CellTiter-Glo ATP luminescence, 48 h; Potency, µM (doses to about 46.1 µM), usual class: cytotoxic; 360,000 tested, 1.6% active; AID 686970, 2013;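 also: NT is the 2HG producing partner of a matched IDH1 knockdown line; nearly all actives have a fitted effect of over 55% in size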
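HT-1080-NT; 750 cells/well; 5% FBS RPMI; 48 h compound, 37 degrees C; CellTiter-Glo luminescence; curve fitting and curve-class assignment.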
Numbers stand for hits; – = inactive; ? = inconclusive; · = not tested or not shown; [ ] = another dose, or the depositor's remark. Most compounds without a hit are left out; they make up all but 6.2% or so of the library. Calls follow the shape of the dose curve; as a rule, active = well fitted curve in the direction sought with a large enough effect; inconclusive = small, poorly fitted or top-dose-only effect, or another doubt; inactive = no such curve, though single readings can be large; an effect the other way counts as inactive or inconclusive.

SMILES	KB-3-1 tox	ATXN2 expr inh	HT1080 IDH1KD tx	KB-V1 MDR tox	ATXN viability	HT1080NT lethal
Cc1cc(C)cc(-n2nnc(C(=O)NCc3ccc4c(c3)OCO4)c2N)c1	–	–	–	8.2µM	?	–
CCOc1ccc(S(=O)(=O)N(CC(=O)N/N=C/c2ccc(-c3ccc([N+](=O)[O-])cc3)o2)c2ccccc2)cc1	?	–	–[9.24 µM]	?	–	13µM
CCCCCC1CCNCC1	–	·	·	–	·	·
O=C(NCC(c1ccco1)S(=O)(=O)c1cccs1)c1ccc(F)c(F)c1 (stereo not given)	–	·	·	–	·	·
CC(=O)Nc1cc(-c2ccc(N3CCN(C)CC3)cc2)cn2c(-c3ccccc3)cnc12	–	?	20.6µM	–	?	?
CCOC(=O)c1ccc(O)c(O)c1	·	–	·	·	–	·
COc1ccc(-n2nc(C(=O)NCCc3ccc(Cl)cc3)c3c4ccccc4n(C)c3c2=O)cc1	–	–	·	–	–	·
CCOc1ccccc1NC(=O)C(OC(=O)c1ccc(CC)cc1)c1ccccc1 (stereo not given)	?	–	–	–	–	–
CCCCN(C(=O)CSc1nc2ccccc2n1CC)C1CCS(=O)(=O)C1 (stereo not given)	–	–	–	5.8µM	?	–
S=c1nc[nH]c2nc[nH]c12	0.82µM	?	1.84µM	1.16µM	?	2.31µM
Cc1ccc2[nH]c3c(NCc4ccco4)ncnc3c2c1	13µM	–	–	18.4µM	–	–
CCN1CCN(c2cc(C)c3cc(NC(=S)NCCN(C)C)ccc3n2)CC1	–	–	?	–	–	–
CCC(C(=O)NCCN1CCOCC1)n1nc(C)n2c(cc3sccc32)c1=O (stereo not given)	–	–	–	–	–	–
CC(C)(C)c1ccc(Cn2c(=O)cnc3ccccc32)cc1	?	?	7.31µM	?	–	9.2µM
COc1cccc(N(C(=O)c2ccco2)c2nc(-c3sc(NC(=O)c4ccco4)nc3C)cs2)c1	5.8µM	–	–	–	?	–
COCCN1Cc2cccc(C(=O)Nc3ccc(C)c(F)c3)c2C1=O	–	–	·	–	–	·
O=C1OC(c2cccc([N+](=O)[O-])c2)C2(CCCC2)C(=O)C12CCCCC2 (stereo not given)	–	–	16.4µM	?	–	?
COc1ccc(/C=N/NC(=O)c2cccc([N+](=O)[O-])c2)cc1OS(=O)(=O)c1ccccc1	–	–	–	–	–	–
COc1cccc(NC(=O)N2CCc3nc(Nc4cc(Cl)cc(Cl)c4)ncc3C2)c1	?	–	–	–	?	?
COc1cccc(CN2CCSCC2)c1OC	–	–	–	–	–	–
COc1ccc(CN2CCCC(n3cc(C(=O)N4CCCCC4)nn3)C2)c(OC)c1C (stereo not given)	·	·	·	·	–	·
CC(C(=O)Nc1ccccc1C(F)(F)F)n1nc(-c2ccccc2)c2c(c1=O)CCCC2 (stereo not given)	?	?	·	–	?	·
COc1ccc(CCn2c(=S)[nH]c(=O)c3[nH]cnc32)cc1OC	·	·	–	·	·	–
COc1ccc(N(C(=O)c2cccc(C)c2)S(=O)(=O)c2ccc3c(c2)n(C)c(=O)n3C)cc1	–	–	·	–	?	·
CCC1CN(CCNC(=O)c2cccc3nccnc23)Cc2cc(OC)ccc2O1 (stereo not given)	·	·	·	·	–	·
SMILES	KB-3-1 tox	ATXN2 expr inh	HT1080 IDH1KD tx	KB-V1 MDR tox	ATXN viability	HT1080NT lethal
O=C1C=C(NCc2ccc(Cl)c(Cl)c2)CC1	?	–	?	–	–	–
COc1ccc(C(=O)C(C)Oc2cccc(NC(=O)c3cccc([N+](=O)[O-])c3)c2)cc1 (stereo not given)	–	–	–	2.3µM	–	–
O=C(CCC1CCCC1)Nc1ccccc1-c1ccccc1	–	–	–	18µM	–	–
CCOC(=O)c1cccc(NC(=O)c2cc3cc4ccc(C)cc4nc3o2)c1	–	–	·	–	–	·
Cc1c(C(=O)NCc2ccccn2)sc2nc(-c3ccc(F)cc3)cn12	?	·	?	–	·	–
COc1cc(CN2CCN(c3cccc(Cl)c3)CC2)cc(OC)c1OC	3.7µM	?	7.1µM	2.3µM	–	8.9µM
Cc1cc(C)nc(N2CCCC(C(=O)Nc3ccc4nc(C)c(C)nc4c3)C2)n1 (stereo not given)	–	–	–	?	–	–
C(=N\N1CCN(C2c3ccccc3-c3ccccc32)CC1)/c1ccccn1	?	–	–	18.4µM	–	–
CC(=O)c1cccc(NC(=O)c2ccc([N+](=O)[O-])o2)c1	?	–	?	16µM	?	15µM
CCCCc1ccc(NC(=O)Nc2cnccn2)cc1	12µM	–	?	?	–	?
O=C(Nc1cc(C(F)(F)F)ccc1Cl)c1cc(-c2ccc3c(c2)OCCO3)on1	–	–	·	–	–	·
Cc1oc(-c2ccc(C(=O)NCCC(C)C)cc2)nc1CN1CCc2ccccc21	7.31µM	–	·	?	?	·
O=C(Nc1ccc(N2CCN(C(=O)c3ccco3)CC2)cc1)c1ccc2c(c1)OCO2	5.8µM	?	?	–	–	–
Nc1nc(Nc2cccc(Cl)c2)nc(NCc2ccco2)c1[N+](=O)[O-]	16µM	?	16µM	?	?	?
COc1ccc2c(c1)c1c(c(=O)n(Cc3ccccc3)c(=O)n1CC(=O)Nc1ccccc1OC)n2C	–	–	·	–	–	·
CN(C)CCOc1cc(-c2cn[nH]c2)ccc1NC(=O)C1COc2ccccc2O1 (stereo not given)	·	–	·	·	·	·
COCCn1c(C)cc(C2=NNC(=Nc3ccc(Cl)cc3Cl)SC2)c1C	–	–	–	–	–	–
Cc1c(C(=O)N(C)CCOc2ccccc2)oc2c(Cl)cccc12	–	–	–	21µM	–	–
COc1cc2c(cc1OC)C(COc1ccccc1OC)N(C(=O)CC(C)C)CC2 (stereo not given)	–	–	·	?	–	·
Cc1cc(C)cc(N2C(=O)N(Cc3cccc(F)c3)c3ccccc3S2(=O)=O)c1	–	–	·	–	–	·
Cc1ccc(S(=O)(=O)n2cc(C=O)c3ccccc32)cc1	–	?	23µM	–	–	16µM
O=C(Nc1ccc2oc(-c3ccncc3)nc2c1)c1ccc([N+](=O)[O-])o1	?	–	16µM	–	?	6.5µM
Cc1sc2ncnc(NCc3cccs3)c2c1C	?	?	–	2.59µM	–	–
